Consider 12 molecules from ChEMBL document CHEMBL3433997, “St. Jude Leishmania screening dataset” (2016).

Molecules are shown by their SMILES.

Format in all cases: functional
Experiment [1] deals with Solute carrier family 2, facilitated glucose transporter member 1 (Homo sapiens) (UniProt P11166). The experiment can be described thus: ST_JUDE_LEISH: Cytotoxicity at 2uM final concentration against transgenic Leishmania Mexicana promastigotes LmGLUT1 that are glucose transport deficient and complemented with the human glucose transporter GLUT1. Activity is measured by DNA content using SYBR green in vitro.

The target in experiment [2] is Hexose transporter 1 (Plasmodium falciparum) (UniProt O97467). The experiment can be described thus: ST_JUDE_LEISH: Cytotoxicity at 2uM final concentration against transgenic Leishmania Mexicana promastigotes LmPfHT that are glucose transport deficient and complemented with the Plasmodium falciparum hexose transporter. Activity is measured by DNA content using SYBR green in vitro.

Experiment [3] has as its target Glucose transporter (Leishmania mexicana) (UniProt O61059). The experiment is described as follows: ST_JUDE_LEISH: Cytotoxicity at 2uM final concentration against transgenic Leishmania Mexicana promastigotes LmGT2 that are glucose transport deficient and complemented with the L. Mexicana glucose transporter 2. Activity is measured by DNA content using SYBR green in vitro.

Solute carrier family 2, facilitated glucose transporter member 1 (Homo sapiens), sequence (P11166 whole entry): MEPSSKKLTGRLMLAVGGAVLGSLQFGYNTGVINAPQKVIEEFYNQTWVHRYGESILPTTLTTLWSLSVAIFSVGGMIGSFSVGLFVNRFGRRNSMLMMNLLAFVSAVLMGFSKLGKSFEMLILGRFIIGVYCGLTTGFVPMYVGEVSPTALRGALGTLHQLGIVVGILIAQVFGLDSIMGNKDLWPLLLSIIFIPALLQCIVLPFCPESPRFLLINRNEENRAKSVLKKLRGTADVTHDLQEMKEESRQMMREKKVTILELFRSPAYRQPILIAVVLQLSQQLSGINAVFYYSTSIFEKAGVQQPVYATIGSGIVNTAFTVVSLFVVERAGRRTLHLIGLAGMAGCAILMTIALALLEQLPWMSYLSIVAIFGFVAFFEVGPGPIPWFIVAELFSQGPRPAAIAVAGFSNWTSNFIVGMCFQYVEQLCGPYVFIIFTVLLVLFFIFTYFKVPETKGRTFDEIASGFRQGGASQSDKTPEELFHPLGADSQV

With `NCC1CCCN1Cc1ccc(-c2cccc(-c3nc4cc(F)ccc4[nH]3)c2)cc1` (stereo unspecified), the values for the inhibition in experiment [1], in experiment [2] and in experiment [3] were 3.25%, 1.31% and 1.35%, respectively.

For `CC(C)N1CCN(C(CN2CCN(CCCOc3cccc(-c4ccccc4)c3)CC2)c2ccc(F)cc2)CC1` (stereo unspecified), the inhibition (usually the change of the read-out against control, counted positive when it falls) is 0.87% in experiment [1], 2.77% in experiment [2] and 0.81% in experiment [3].

Consider `O=C1c2ccccc2C(=O)N1CCOc1c(Br)cc(Br)cc1CNCCCNc1cc(=O)c2ccccc2[nH]1`, for which the results for the inhibition in experiment [1], in experiment [2] and in experiment [3] were 2.28%, 1.96% and 3.03%, respectively.

As to `CCOC(=O)c1cnc2cc(N3CCCC3)c(Cl)cc2c1OCC`, the values for the inhibition in experiment [1], in experiment [2] and in experiment [3] were 1.28%, -0.81% and 0.52%, respectively.

As to `Cc1cc(N(C)C)nc(Nc2ccc(NC(=O)c3c(F)cccc3F)cc2)n1`, the figures for the inhibition in experiment [1], in experiment [2] and in experiment [3] were 6.1%, 6.29% and -2.85%, respectively.

Consider `CCc1ccc(NC(=O)c2ccc(CN3CCCN(Cc4cccc(C)c4)CC3)cc2)cc1`, for which the inhibition stood at 7.45% in experiment [1], 9.33% in experiment [2] and 5.79% in experiment [3].

With `O=C(Nc1cccc(-c2ccc(-c3nc4ccccc4[nH]3)cc2)c1)Nc1ccc2c(c1)OCO2`, the inhibition is 1.14% in experiment [1], 1.8% in experiment [2] and 0.06% in experiment [3].

As to `CCN1CCC(N(CCCCCCCCc2ccc(C(F)(F)F)cc2)C(=O)Cn2c(CCc3cccc(F)c3F)cc(=O)c3ccccc32)CC1`, the inhibition in experiment [1] was found to be 8.91%; in experiment [2], 9.52%; in experiment [3], 4.76%.

Turning to `Oc1ccccc1-c1nc2cccnc2n1CCc1cccc(C(F)(F)F)c1`, the inhibition in experiment [1] was determined as 4.81%; in experiment [2], 3.7%; in experiment [3] it was 5.31%.

With `O=C(Nc1nccs1)c1cn(-c2ccccc2)nc1-c1ccc(Cl)s1`, the figures for the inhibition in experiment [1], in experiment [2] and in experiment [3] were 3.1%, 2.82% and 3.16%, respectively.

For `NC1=NC(Cc2ccccc2)(c2ccncc2)C(=O)N1CCCc1ccccc1` (stereo unspecified), the inhibition in experiment [1] came out at 3.32%; in experiment [2], 3.32%; in experiment [3] it was 2.03%.

As for `Cc1cccc(CNc2nc(C)cc(N[C@@H](CC(C)C)C(=O)NCCOc3ccccc3)n2)c1`, the inhibition in experiment [1] stood at 4.29%; in experiment [2], 5.38%; in experiment [3], 2.08%.
